Pf Dd2 inh – P. falciparum Dd2 growth inhibitors, primary screen, SYBR Green fluorescence, single dose replicates; 72 h; hits give low values; activity change, % at 10 µM; 2.3% of 94,000 active; AID 1159554, 2015; in the data active means activity change below about -80%; inconclusive means no clear call, values can overlap the other calls
C diff growth – C. difficile growth inhibitors, primary screen, HTS; Clostridium difficile clinical isolate growth, OD600, 24 h; hits give low values; growth activity, negative = inhibition, % at 16 µg/mL (by protocol); 0.25% of 86,000 active;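 active means mean growth activity at or below -80% and every replicate also at or below -80%; inconclusive means mean at or below -80% but some replicate above -80%; inactive means mean growth activity above -80%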
Tcruzi prolif – T. cruzi intracellular proliferation inhibitors, primary screen, cell-based, beta-gal Tulahuen parasites, NIH3T3 host, luminescence; AID 624255, 2012; inhibition, % at 8.34 µM; T. cruzi beta-gal in NIH3T3, GalScreen luminescence, 90 h; 5.9% of 77,000 active;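 active means mean inhibition above about 93%, with at least 55% of replicates each passing it, limit read from the data, passing the limit was not always enough; inconclusive means only one of those two conditions holds; inactive means neither condition holds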
A number is an active result; 0 = inactive; ? = inconclusive; - = not tested or not shown. Only some compounds are listed: those with a hit (about 6.7% of all), similar ones and a draw of the others.

SMILES	Pf Dd2 inh	C diff growth	Tcruzi prolif
C[C@@H]1CN([C@@H](C)CO)S(=O)(=O)c2ccc(-c3ccccc3)cc2O[C@@H]1CN(C)C(=O)c1ccc2c(c1)OCO2	0	0	-
COc1ccc2c3c([nH]c2c1)[C@@H](CO)N(C(=O)Nc1ccc(F)cc1)CC31CCN(S(=O)(=O)c2cn(C)cn2)CC1	0	0	-
C[C@H]1CN([C@@H](C)CO)S(=O)(=O)c2ccc(C3=CCCC3)cc2O[C@H]1CN(C)CC1CCOCC1	0	0	-
C[C@@H]1CN([C@H](C)CO)C(=O)c2cccc(NS(=O)(=O)c3ccc(F)cc3)c2O[C@@H]1CN(C)Cc1ccc(C(=O)Nc2ccccc2N)cc1	-86	0	0
O=C(C[C@@H]1CC[C@H]2[C@@H](COC[C@H](O)CN2C(=O)Nc2ccc(F)cc2)O1)NC1Cc2ccccc2C1	0	-	0
CCC(=O)N1CC2(C1)CN(C(=O)Nc1ccccc1F)[C@@H](CO)c1[nH]c3cc(OC)ccc3c12	0	0	-
C[C@@H]1CN([C@@H](C)CO)C(=O)c2cc(-c3ccncc3)cnc2O[C@H]1CN(C)C(=O)Nc1ccc2c(c1)OCO2	0	0	0
CCCC(=O)N1CC2(CN(C(=O)Nc3cccc(F)c3)C2)c2c(n(C)c3cc(OC)ccc23)[C@H]1CO	-82.4	0	-
O=C(CC1CC1)N1CC2(C1)[C@H](c1ccccc1)[C@@H](CO)N2C(=O)c1cccnc1	0	0	-
C/C=C/c1cnc2c(c1)C(=O)N([C@@H](C)CO)C[C@H](C)[C@@H](CN(C)C(=O)Nc1ccc(OC)cc1)O2	0	0	0
C[C@H]1CCCCO[C@@H](CN(C)S(=O)(=O)c2ccccc2)[C@@H](C)CN([C@@H](C)CO)C(=O)c2cc(NC(=O)c3ccccc3)ccc2O1	0	-	0
C[C@@H]1CN([C@H](C)CO)C(=O)c2ccccc2-c2ccccc2CO[C@H]1CN(C)C(=O)Nc1cccc(Cl)c1Cl	-94	0	-
COC(=O)c1cn(CCNC(=O)[C@H](Cc2ccccc2)NS(=O)(=O)c2ccc(C)cc2)nn1	-	0	-
COc1ccccc1CN1[C@@H]2CNC[C@H]1C2c1ccc(-c2cccnc2)cc1 (stereo partly drawn)	0	0	-
O=C(c1ccc2c(c1)OCO2)N1CC2(C1)[C@@H](c1ccccc1)[C@@H](CO)N2C(=O)C1CCCC1	0	0	-
CN(C)c1ccc2c(c1)[C@H]1C[C@H](CC(=O)NCc3ccc4c(c3)OCO4)O[C@H](CO)[C@H]1O2	0	-	0
O=C(C[C@@H]1CC[C@@H]2[C@H](COC[C@H](O)CN2S(=O)(=O)c2cccc(Cl)c2)O1)N1CCCCC1	0	0	0
C[C@@H]1CN([C@@H](C)CO)C(=O)Cc2cc(NC(=O)CCCCCC(=O)Nc3ccccc3N)ccc2O[C@H]1CN(C)Cc1ccccc1	0	0	0
C[C@@H]1CN([C@@H](C)CO)C(=O)c2cc(NS(C)(=O)=O)ccc2O[C@@H](C)CCCCO[C@@H]1CN(C)Cc1ccccc1	-95	0	0
C[C@@H]1CN([C@@H](C)CO)C(=O)c2cc(NS(=O)(=O)c3ccc(F)cc3)ccc2O[C@@H](C)CCCCO[C@H]1CN(C)Cc1ccc2c(c1)OCO2	0	-	0
COc1ccc(CN(C)C[C@@H]2OCCCC[C@H](C)Oc3ccc(NC(=O)Nc4ccc(C(F)(F)F)cc4)cc3C(=O)N([C@@H](C)CO)C[C@H]2C)cc1	0	-83.2	0
C[C@@H]1CN([C@@H](C)CO)C(=O)c2cccc(NC(=O)CCCCCC(=O)Nc3ccccc3N)c2O[C@@H]1CN(C)Cc1ccc2c(c1)OCO2	-89	0	-
COc1ccc(CN(C)C[C@H]2OCCCC[C@@H](C)Oc3ccc(NC(=O)Nc4cccc5ccccc45)cc3C(=O)N([C@H](C)CO)C[C@H]2C)cc1	-87	0	0
C[C@H]1CCCCO[C@H](CN(C)C(=O)Nc2ccc(C(F)(F)F)cc2)[C@@H](C)CN([C@@H](C)CO)C(=O)c2cc(NS(=O)(=O)c3ccc(Cl)cc3)ccc2O1	-83	0	0
C[C@@H]1CN([C@@H](C)CO)C(=O)c2cccc(NS(=O)(=O)c3ccc(Cl)cc3)c2O[C@H]1CN(C)Cc1ccc(C(=O)Nc2ccccc2N)cc1	0	0	-
C[C@@H]1CN([C@@H](C)CO)C(=O)c2ccccc2-c2ccccc2CO[C@H]1CN(C)C(=O)Nc1cccc(Cl)c1Cl	-95	0	-
C/C=C/c1ccc([C@H]2[C@@H](C#N)N(C(=O)NC3CCCC3)[C@@H]2CO)cc1	-84	0	0
COc1ccc2c3c([nH]c2c1)[C@H](CO)N(Cc1ccc(Cl)cc1)CC31CN(Cc2nccs2)C1	-86	0	-

Screening results from PubChem BioAssay.
